Screening results: PubChem, several laboratories
Htt clearance: compounds clearing mutant huntingtin protein | 47,000 compounds, 0.42% hits | HeLa Exon1htt(103Q)mCFP, aggregate imaging; zero = plate's median compound well | inhibition, % at 1.5 µM;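 active = inhibition of aggregate fluorescence above about 70%, also judged a hit by eye on the cell image, limit read from the data, passing the limit was not always enough; inconclusive = no rule stated for this call; inactive = not judged a hit on image review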;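 also: cells exposed to compound for three days before fixation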
M1 antag: antagonists of rat M1 muscarinic receptor. P08482. CHO-M1 cells, Fluo-4 calcium, ACh EC80 antagonist mode; hits give low values. B-score at 10 µM. 64,000 compounds, 3.4% hits. AID 628;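 active = calcium fluorescence response, raw or row-and-column corrected B-score, differing from the plate sample mean either way at a set confidence level, mostly lower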
D1 mod: allosterically modulates the human D1 dopamine receptor; P21728; HEK293 D1, CRE-luciferase, dopamine EC30 potentiation; actives deviate in either direction; B-score at 10 µM; 58,000 compounds, 5.9% hits; AID 641;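 active = luminescence count or its row- and column-corrected plate score outside the 99.7% band of the plate's sample wells, on either side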
Target sequence (P21728 whole entry, looked up): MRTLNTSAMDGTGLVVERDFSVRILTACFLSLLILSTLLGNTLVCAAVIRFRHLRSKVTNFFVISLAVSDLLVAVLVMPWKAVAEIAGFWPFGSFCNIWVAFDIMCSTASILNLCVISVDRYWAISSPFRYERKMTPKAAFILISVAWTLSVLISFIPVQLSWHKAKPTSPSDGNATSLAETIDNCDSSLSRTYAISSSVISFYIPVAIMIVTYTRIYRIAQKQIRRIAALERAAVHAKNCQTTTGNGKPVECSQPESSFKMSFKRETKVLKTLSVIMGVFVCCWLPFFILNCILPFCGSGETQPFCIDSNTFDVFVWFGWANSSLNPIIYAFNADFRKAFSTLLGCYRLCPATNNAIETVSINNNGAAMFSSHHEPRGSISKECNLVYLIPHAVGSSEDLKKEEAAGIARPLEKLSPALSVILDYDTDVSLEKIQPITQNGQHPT
M1 ag: M1 muscarinic receptor agonism. CHO-M1 cells, Fluo-4 calcium fluorescence, agonist mode; hits give high values. B-score at 10 µM. 64,000 compounds, 3% hits. AID 626;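 active = fluorescence rise, raw or as B-score row- and column-corrected plate score, outside the 99.7% band of its plate's samples, either direction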
M1 antag confirm: confirmation of rat M1 muscarinic receptor antagonists. calcium response (max-min fluorescence) at 10 µM. 1,700 compounds, 43% hits. shares compounds with M1 antag. CHO-M1 cells, Fluo-4 calcium, ACh EC80 antagonism; hits give low values;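 active = calcium response below the same-plate mean of wells given acetylcholine alone at its 80%-effect dose, minus 3 SD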;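 also: raw fluorescence intensity difference in arbitrary instrument units and not normalized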
mGluR4 antag: acts on human mGluR4 in M1 antagonist selectivity test | fluorescence response (max-min) at 10 µM | AID 678 | 1,700 compounds, 0.9% hits | shares compounds with M1 antag | CHO-mGluR4 calcium flux, Fluo-4 fluorescence, glutamate EC80; hits give low values;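 active = fluorescence response below the plate's average for near-maximal glutamate wells, less 3 SD of those wells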;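 also: raw unnormalized fluorescence span taken in the window right after glutamate addition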
Starred values were filed as active, the others as inactive; ? = inconclusive; . = no result shown. An excerpt weighted towards active compounds, which were near 9.1% of everything screened.

SMILES	Htt clearance	M1 antag	D1 mod	M1 ag	M1 antag confirm	mGluR4 antag
CCOC(=O)N1CCN(C(=O)c2ccc3c(=O)n(CCOC)c(=O)[nH]c3c2)CC1	.	-2.1*	-0.31	0.27	482	207
CCn1cc(C(=O)OCC(=O)Nc2c(C)n(C)n(-c3ccccc3)c2=O)c(=O)c2ccc(C)nc21	-14	0.11	0.64	2.4	.	.
CC(C)COc1ccc(C(=O)CCN2CCCCC2)cc1	41	-7*	0.086	-0.21	278*	199
CCN1CCN(c2nc3c(c(=O)n(C)c(=O)n3C)n2Cc2cccc3ccccc23)CC1	-7	-3.3*	.	0.24	429*	202
CCCCNC(=O)c1sc(=S)n2c1[nH]c(=O)c1ccccc12	-17	-1.1	-2.1	-0.72	.	.
COc1ccccc1CNC(=O)CS(=O)Cc1nc(-c2ccccc2C)oc1C (configuration not stated)	.	-2.7*	0.053	0.015	627	216
CCOC(=O)C1CCCN(c2c(NCC3CCCN3CC)c(=O)c2=O)C1 (configuration not stated)	.	-0.2	-0.24	0.098	.	.
COc1ccc(CNc2ccc3c(c2)nc(C)n3C)cc1	.	-0.32	-0.43	0.2	.	.
CSc1ccc(CN2CCC(O)CC2)cc1	-47	0.38	0.0014	0.057	.	.
Cc1cc(N2CCN(C/C=C/c3ccccc3)CC2)n2ncnc2n1	.	-1.6*	-0.66	-0.32	525	231
Cc1ccc(C2CC(=O)c3cnc(N4CCN(c5ccccc5)CC4)nc3C2)cc1 (configuration not stated)	.	-5.8*	-0.78	-1.7	622	240
O=C(CN1C2=NCCN2c2ccccc21)C12CC3CC(CC(C3)C1)C2	.	-9.3*	-1.4	-0.29	337*	153
COc1nc(-c2ccncc2)nc2ccccc12	11	.	.	.	.	.
COc1ccc(OC)c(NC(=O)Cn2cc(C#N)c3ccccc32)c1	-78	0.59	0.99	-0.27	.	.
COc1cccc(OCCCCN2CCCCC2)c1	-97	-1.2*	-0.24	0.11	280*	203
COc1ccc(C(CNC(=O)c2ccc(S(=O)(=O)N3CCOCC3)cc2)N2CCCCC2)cc1 (configuration not stated)	-41	-3.2*	-0.21	-0.69	576	186
CC(C)NC(=O)c1ccc(OC2CSC2)cc1	12	.	.	.	.	.
CN1/C(=C\C(=O)c2ccco2)C(C)(C)c2ccccc21	.	0.054	-0.7	0.044	.	.
CCOC(=O)C1CCN(CC(O)COc2ccc(C(=O)CC)cc2)CC1 (configuration not stated)	.	-3.3*	0.026	-0.2	569	212
COc1ccc(C(=O)Nn2cnc3scc(-c4cccs4)c3c2=O)c(O)c1	42	-0.16	0.36	-0.089	.	.
COCCNS(=O)(=O)c1ccc(SC)cc1	3	-3.2*	-0.48	-0.2	610	267
Cc1cccc2c1N1C(=O)c3c(C(=O)O)cccc3C1CC2C (configuration not stated)	1	.	.	.	.	.
CN(C(=S)NC1=CCS(=O)(=O)C1)C1CCCCC1	0	.	.	.	.	.
N#Cc1c(-n2cccc2/C=N/O)sc2c1CCCC2	.	-7*	-0.18	-0.26	248*	187
CCN(CC)CCOC(=O)c1ccc(NC(=O)COc2cc(=O)n(CC)c3ccccc23)cc1	.	-3.4*	-0.93	1.2	576*	184
SMILES	Htt clearance	M1 antag	D1 mod	M1 ag	M1 antag confirm	mGluR4 antag
COc1cccc(-c2noc(CCC(=O)Nc3cccnc3)n2)c1	.	-0.81	1.6	-0.18	.	.
O=C(Nc1cccc(Cl)c1)N(CCN1CCOCC1)Cc1cccc(Cl)c1	7	-2.4*	0.77	1	255*	227
CCCCn1c(SCn2nnc3ccccc3c2=O)nc2cc(C(=O)OC)ccc2c1=O	.	0.39	0.44	-0.31	.	.
c1cc2c(cc1C1CCCN1)OCCCO2 (configuration not stated)	8	-3.7*	.	0.53	513*	239
O=C(COn1nnc2ccccc21)NCC1CCCCC1	-13	-3*	0.58	0.074	614	245
COC(=O)C1=C(N)Oc2cc(C)n(CCc3ccccc3)c(=O)c2C1c1cccnc1 (configuration not stated)	.	-0.37	-1.5	-0.49	.	.
O=C(NCCN1CCOCC1)c1ccc2c(c1)N(Cc1ccccc1F)C(=O)CS2	.	-3.8*	-0.033	0.2	172*	172
CCOC(=O)c1cnc2c(C)cccc2c1NCc1ccco1	.	-8.3*	1.6	1.8	321*	249
Cc1ccccc1C(=O)OCn1nnc2ccccc2c1=O	.	0.32	.	1.3	.	.
O=C(CN1CCN(Cc2ccc3c(c2)OCO3)CC1)N1CCc2[nH]c3ccc(F)cc3c2C1	.	-3.8*	-1.8	-0.93	477	210
CN1CCCCc2c1nc1c(c2N)CCCC1	.	-2.5*	0.015	-0.72	509	264
CCc1ccc(C(=O)N2CCN(c3ccc(F)cc3)CC2)s1	.	-6.5*	-0.74	-1.4	507*	229
CCOc1ccc(C(=O)Nc2ccc(N3CCN(C)CC3)cc2)cc1Br	-5	-3.5*	-6.4*	-0.72	361*	242
CNS(=O)(=O)c1cccc(C(=O)OCC(=O)Nc2ccccc2OC(F)F)c1	.	0.07	-0.055	0.61	.	.
O=C(CN1CCCC1=O)NC1(C(F)(F)F)NC(=O)N(Cc2ccccc2)C1=O (configuration not stated)	-6	0.87	0.23	0.82	.	.
CC(C1CC1)N(C(=O)c1ccccc1O)c1ccccc1 (configuration not stated)	.	-3.6*	-1.1	-0.36	548	218
CCOCCn1c(CN(Cc2ccccc2)Cc2ccccc2)nc2c1c(=O)n(C)c(=O)n2C	.	0.098	-0.27	1.3	.	.
CCOC(=O)c1ccc(Nc2nnc3nc(C)cc(C)n23)cc1	20	-1.2*	0.25	-0.71	466	214
CCOC(=O)Cc1cn2c(=O)cc(CSCC(=O)Nc3ccc(C)c(C)c3)nc2s1	.	0.01	-0.015	-0.48	.	.
CC1(C)C(=O)NCCN1C(=O)CCC(=O)O	14	.	.	.	.	.
CCN1CCN(CC(O)COc2ccc(C(C)=O)cc2)CC1 (configuration not stated)	.	-0.0022	0.32	-1.4	.	.
CCc1ccc(C2C(C#N)=C(N)SC(N)=C2C#N)cc1	.	0.24	1.9	-1.9	.	.
O=S(=O)(c1ccccc1)c1cccc(S(=O)(=O)N2CCCCC2)c1	-188	.	-0.13	.	.	.
Cn1c(=O)c2c(nc(CN3CCC(C(N)=O)CC3)n2Cc2c(Cl)cccc2Cl)n(C)c1=O	-68	-4.1*	-0.55	0.54	547	246
CCN1CCN(Cc2nc3c(c(=O)n(C)c(=O)n3C)n2Cc2cccc3ccccc23)CC1	-87	-2.8*	-0.041	0.32	620	255
